GAA850 FXN act: activators of GAA850 frataxin (FXN) promoter; HEK293 lucGAA850 FXN promoter luciferase reporter, 24 h; percent of 10 µM SAHA response; activation, % at 6 µM; 360,000 tested, 0.56% active; AID 540364;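 active = activation above the average of all compounds screened plus 3 SD, cutoff fixed separately per campaign, cut at about 7.5% in these data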;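 note: 0% = DMSO wells and 100% = 10 µM SAHA wells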
HSF1 inh: HSF1 inhibition; NIH3T3-HGL HSE-luciferase, MG132-induced, luminescence 8 h; stronger effect = lower value; activity change, negative = inhibition, % at 7.5 µM (by protocol); 300,000 tested, 0.77% active; AID 2098;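 active = more than half of replicate wells show activity change below -50%, luminescence cut by over half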;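 note: luciferase reports HSF-1 transcriptional activity via heat shock element; 0% = median of DMSO wells and -100% = zero luminescence signal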
HSF-1 act: increases HSF-1 driven luciferase reporter signal. AID 504408. 300,000 tested, 1.7% active. activation, % at 9 µM. NIH3T3-HGL HSF-1 luciferase reporter, MG132, 8 h; 100% = twice DMSO control signal;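 active = mean replicate activation of at least 50% with a set share of replicates each reaching 50%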;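 note: 0% = median of the neutral control wells and 100% = twice that signal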
AHR activator: human AHR activation. P35869. AHR-responsive luciferase reporter cells, luminescence. activation, % at 5 µM. 320,000 tested, 2.5% active. AID 2796; in the data active = activation above about 47%;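 note: 0% = vehicle wells and 100% = reference agonist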
Target sequence (P35869 whole entry, looked up): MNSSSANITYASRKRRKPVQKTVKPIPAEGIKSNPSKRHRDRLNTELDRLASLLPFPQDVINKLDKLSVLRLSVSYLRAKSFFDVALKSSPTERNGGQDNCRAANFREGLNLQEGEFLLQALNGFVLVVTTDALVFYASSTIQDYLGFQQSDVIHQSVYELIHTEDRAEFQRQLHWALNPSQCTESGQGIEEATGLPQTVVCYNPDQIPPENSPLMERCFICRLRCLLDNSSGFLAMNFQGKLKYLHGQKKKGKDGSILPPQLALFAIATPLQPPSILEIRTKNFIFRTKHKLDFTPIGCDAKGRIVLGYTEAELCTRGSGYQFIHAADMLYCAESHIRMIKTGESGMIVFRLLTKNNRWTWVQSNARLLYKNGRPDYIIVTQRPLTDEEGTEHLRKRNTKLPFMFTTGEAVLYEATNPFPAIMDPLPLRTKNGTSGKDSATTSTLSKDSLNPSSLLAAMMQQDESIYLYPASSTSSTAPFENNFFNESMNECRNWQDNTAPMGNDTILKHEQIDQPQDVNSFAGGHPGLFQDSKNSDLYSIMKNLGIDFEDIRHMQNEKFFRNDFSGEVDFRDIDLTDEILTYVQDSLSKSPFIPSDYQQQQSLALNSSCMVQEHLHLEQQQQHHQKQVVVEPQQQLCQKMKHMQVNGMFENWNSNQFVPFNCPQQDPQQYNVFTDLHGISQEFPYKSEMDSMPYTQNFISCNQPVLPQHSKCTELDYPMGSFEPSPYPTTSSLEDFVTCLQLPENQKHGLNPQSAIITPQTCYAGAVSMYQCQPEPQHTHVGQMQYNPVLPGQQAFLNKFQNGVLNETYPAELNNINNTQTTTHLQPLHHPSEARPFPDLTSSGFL
DAX1 inh: inhibits human nuclear receptor DAX1; P51843; HEK293 Gal4-DAX1 luciferase reporter, luminescence; inhibition, % at 6.75 µM; 340,000 tested, 0.99% active; AID 504766;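 active = inhibition above the mean over all tested compounds plus 3 SD, cut at about 4.2% in these data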;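 note: 0% = DAX1-transfected cells with DMSO and 100% = empty-vector control cells with DMSO; inhibition shows as a rise in luminescence from relieved DAX1 repression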
* marks the source's active call; other numbers are inactive results; nt = no result shown. Shown are actives, neighbours in structure and some others; about 5.4% of the full set was active somewhere.

SMILES	GAA850 FXN act	HSF1 inh	HSF-1 act	AHR activator	DAX1 inh
CCOC(=O)C1CCCN(C(=O)c2cc3cc(F)ccc3[nH]2)C1 (stereo unspecified)	-0.2	0.6	0.2	50.1*	-1.2
CCc1ccc(NC(=O)CSc2ccc(-c3cccnc3)nn2)cc1	1.3	-75.9*	-81.2	19.6	-1.0
NNc1ccc(Cl)nn1	4.0	-3.0	4.3	68.7*	0.7
CC(C)(C)OC(=O)N1CCC(C(=O)Nc2ccc(C(=O)N3CCCCC3)cc2)CC1	-2.6	nt	nt	nt	4.0
CCc1ccc(S(=O)(=O)Nc2ccc(O)c3ccccc23)cc1	3.9	25.3	78.3*	27.0	-2.4
O=C(c1ccc(S(=O)(=O)N2CCCC2)cc1)N1CCN(S(=O)(=O)c2cccc(F)c2)CC1	1.1	-4.8	0.1	nt	-0.9
Nc1ccc(CCC(=O)N2CCCC2)cc1	0.7	7.7	31.6	nt	-0.7
COc1ccc(C(C)C)cc1S(=O)(=O)Nc1cccnc1	-0.3	nt	nt	nt	-0.2
O=C(O)C1CCC(C(=O)O)SS1 (stereo unspecified)	-1.4	nt	nt	nt	-0.9
Cc1cc(C(C)(C)C)oc1C(=O)N(CC(=O)NC1CCCC1)c1c(C)cccc1C	-1.7	-52.8*	-57.7	1.0	-3.0
O=[N+]([O-])c1cccc(C2CC(c3ccccc3)=NN2c2ccccc2)c1 (stereo unspecified)	2.8	4.6	15.9	10.6	-0.4
COc1cccc(CC2(CO)CCCN(C(=O)c3cc[n+]([O-])cc3)C2)c1 (stereo unspecified)	0.4	-7.6	-9.4	-2.6	5.1*
CCCNC(=O)c1c(CSc2ccc(Cl)cc2)noc1C(=O)NCc1ccccc1	-1.2	24.5	54.4*	2.6	0.2
Cc1cc(C(=O)N/N=C/C=C/c2cccc([N+](=O)[O-])c2)n[nH]1	-0.5	5.6	30.6	-7.1	-1.2
CN(c1ccccc1)S(=O)(=O)c1cccc(C(=O)N2CCN(c3ccccn3)CC2)c1	-1.1	1.0	18.2	64.2*	-1.4
CCOC(=O)N1CCC(NC(=O)c2ccc3c(Cl)c4c(nc3c2)CCCC4)CC1	0.9	nt	nt	0.1	-0.2
O=C(Nc1nnc(C2CCCO2)s1)c1cccs1 (stereo unspecified)	-0.4	-1.5	10.7	47.6*	-0.8
CCC(=O)Nc1cccc(NC(=O)c2cccc([N+](=O)[O-])c2)c1	-1.6	-1.4	-2.1	9.8	1.4
CN1CCc2c(sc3c2c(=O)n(-c2ccccc2)c2n[nH]c(=S)n32)C1	0.5	-4.0	-6.4	-0.6	4.7*
O=[N+]([O-])c1ccc(Oc2cccc3cccnc23)c([N+](=O)[O-])c1	2.4	10.2	8.7	53.1*	-0.3
COc1ccc(-c2cnnc(N/N=C/c3ccc(C)o3)n2)cc1	1.0	4.5	19.8	15.1	-0.1
NS(=O)(=O)c1ccc(-c2ccc(/C=C3\C(=O)Nc4ccccc43)o2)cc1	nt	-6.4	-4.3	74.1*	nt
C=CCNc1sc(C(=O)c2ccc(C)cc2)c(N)c1C#N	3.4	0.5	4.9	43.3	-1.4
O=C(Nc1ccccc1-c1ccccc1)c1cccc([N+](=O)[O-])c1	0.1	17.5	16.2	56.0*	0.4
Cc1ccc2c(CN(C)Cc3ccccc3)cc(=O)oc2c1C	-1.8	40.4	73.6*	6.0	-1.7
SMILES	GAA850 FXN act	HSF1 inh	HSF-1 act	AHR activator	DAX1 inh
OCc1c(OCc2cccc(F)c2)ccc2ccccc12	3.8	35.9	62.0*	45.3	0.4
Cc1nnc2c(NCCc3ccccc3)nc3ccccc3n12	-2.1	20.5	48.8	16.6	0.2
CCC1CCCCN1C(=O)COC(=O)CN(C)S(=O)(=O)c1ccc(NC(C)=O)cc1 (stereo unspecified)	0.4	-5.1	-18.9	1.4	-0.8
Cc1cc(NCCCn2ccnc2)n2nc(C)c(-c3ccc(Cl)cc3)c2n1	-1.8	-4.8	-5.6	48.4*	-0.3
COC(=O)c1ccc(COc2ccccc2/C=C(\C#N)C(=O)Nc2ccc(C)cc2C)cc1	0.2	8.2	7.0	-1.0	-0.3
O=C1CC(N2C(=O)/C(=C/C=C/c3ccccc3)SC2=S)C(=O)N1c1ccccc1 (stereo unspecified)	2.0	28.1	83.2*	1.6	2.0
Cc1cc(NC(=O)CSc2nnc(-c3ccccc3F)n2N)no1	0.3	nt	nt	-0.4	1.2
COc1cccc(-c2cc3nc(-c4ccccc4)cc(=O)n3[nH]2)c1	-2.5	4.6	7.2	36.3	-0.8
O=C(NCCc1ccc(Cl)cc1)c1ccc2nc[nH]c2c1	2.0	22.9	22.0	13.0	1.5
O=C(O)c1cc(N/N=C/c2cccc3ccccc23)ccc1Cl	1.7	-10.8	3.4	25.9	2.1
CC1CCN(c2nc3c(c(=O)[nH]c(=O)n3C)n2CCSc2nc3ccccc3o2)CC1	nt	-2.9	-0.6	nt	nt
Cc1ccc(OCC(=O)N/N=C\c2c(C)n(C)c3ccccc23)c([N+](=O)[O-])c1	2.3	-15.4	-34.4	60.5*	-0.5
CCc1nc(N2CCCCC2C(=O)O)c2oc3ccccc3c2n1 (stereo unspecified)	1.8	-5.5	17.1	16.9	-1.0
CC(=O)OCCNc1nc(-c2ccccc2)nc2ccccc12	0.3	0.9	-8.2	58.0*	-1.0
Cc1nn(-c2cccc(Cl)c2)c(Cl)c1/C=N/NC(=O)c1cccs1	-1.5	6.2	16.9	7.8	4.7*
Cc1cc(C)nc(NC2=NCC(=O)N2c2cc(Cl)cc(Cl)c2)n1	0.8	-2.7	-18.5	23.6	-0.1
CCCCC1C(=O)N(c2ccccc2)N(c2ccccc2)C1=O	0.4	-9.3	13.1	0.6	-0.2
CN(C)c1ccc(Nc2cc(Cl)ncn2)cc1	3.9	4.8	15.2	73.1*	0.8
CCc1ccc(N2CC(C(=O)N3CCN(c4ccc([N+](=O)[O-])cc4)CC3)CC2=O)cc1 (stereo unspecified)	0.9	nt	nt	nt	-0.7
Cc1ccc(CN2CC(=O)N3[C@H]4c5cc(Cl)ccc5OC[C@@H]4[C@H](c4ccccc4)[C@]3(C)C2=O)cc1	0.6	nt	nt	-0.1	0.9
CCC(CC)C(=O)N(C)c1c(C)nc2c(OCc3ccc(OC(F)F)cc3)cccn12	-1.8	nt	nt	nt	nt
O=C(NCc1ccc2c(c1)OCO2)c1nc(Cn2cc([N+](=O)[O-])cn2)no1	1.6	-5.8	9.7	13.5	-1.6
COc1ccc(C2NC(=S)NC3=C2CCCC3=C2SCCS2)cc1 (stereo unspecified)	3.7	-55.6*	-60.3	1.8	5.0*
CCCn1cc(SCC(=O)Nc2ccc3c(c2)OCO3)c2ccccc21	0.5	4.5	18.5	73.3*	1.1
C=CCN1C=C/C(=C\C=C(C#N)C#N)c2ccccc21	-1.2	0.8	9.1	53.3*	-1.0
SMILES	GAA850 FXN act	HSF1 inh	HSF-1 act	AHR activator	DAX1 inh
COCCNC(=S)N1CCC(C(=O)c2ccc(C)cc2)CC1	0.6	-4.0	8.6	1.3	0.4
Cc1ccsc1C(=O)OCC(=O)NC1CCCCC1	2.2	nt	nt	nt	2.5
CC(C)(C)c1ccc(/C=N/Nc2nncn2N)cc1	1.9	16.9	16.5	nt	-1.6
c1cc(SSc2ccncc2)ccn1	1.1	-5.9	-1.2	0.3	0.1
CCSc1nnc(-c2ccc(OC)cc2)o1	3.8	9.2	21.6	-3.8	0.8
CN(Cc1ccccc1)c1nc2c(c(=O)[nH]c(=O)n2C)n1Cc1ccccc1Cl	-1.7	29.0	78.4*	-0.2	0.6
O=C(c1ccc2c(Cl)c3c(nc2c1)CCCC3)N1CCN(c2ccc(F)cc2)CC1	-3.4	56.5	72.5*	2.6	-1.2
CCOc1ccc2nc(N3C(=O)/C(=C/c4ccccc4)NC3=S)sc2c1	2.2	14.7	4.2	16.8	5.1*
